DT40 TDP1 no CPT – qHTS for Inhibitors of human tyrosyl-DNA phosphodiesterase 1 (TDP1): qHTS in cells in absence of CPT. DT40 Tdp1-/- hTDP1 cells, no CPT, ATP luminescence, 48 h. Potency, µM (series often up to 46.2 µM), for inactives: at the highest dose activity change, negative = growth inhibition, hits mostly inhibitors. 420,000 tested, 15% active; note: potency is the fitted concentration of half-maximal effect; % is set by controls: 0 for no effect and ±100 for the full control effect; nearly all actives have a fitted effect of over 55% in size
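DT40 Tdp1-/-;hTDP1 cells, no CPT (DMSO vehicle only), 400 cells/well; compounds pin-transferred; ≥48 hr, 37 °C; CellTiter-Glo 30 min RT dark, luminescence read.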
IL1B secr inh – qHTS for Inhibitors of Inflammasome Signaling: IL-1-beta AlphaLISA Primary Screen; AID 743279, 2014; activity change, % at 57.5 µM; 360,000 tested, 4.7% active; THP-1 LPS/ATP IL-1B secretion, AlphaLISA, 16 h; active compounds read low; in the data active = activity change below about -50%; inconclusive = mostly about -30% to -49%; note: % is set by controls: 0 for no effect and ±100 for the full control effect
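Secreted IL-1B measured by AlphaLISA bead assay after 16 h compound exposure of THP-1 cells; compounds (final up to 57.5 uM) added 1 h before LPS (250 ng/mL) and ATP (1.25 mM) stimulation; lower signal means less secretion.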
TGFb inhibitor – qHTS for Inhibitors of TGF-b. HepG2 CAGA-GFP TGF-b/SMAD3 reporter, GFP fluorescence, 18 h; TGF-beta stimulated, 500 pg/mL final. Potency, µM (doses to about 46.1 µM), for the others: at the highest dose activity, negative = inhibition, most hits filed as inhibitors. 410,000 tested, 1.2% active. AID 588855, 2011; note: potency is the fitted concentration of half-maximal effect; % is set by controls: 0 for no effect and ±100 for the full control effect; nearly all actives have a fitted effect of over 65% in size
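TGF-beta reporter screen: HEPG2 CAGA-GFP, 1% FBS, 500 pg/mL TGF-beta final, 18 h; per-cell GFP summed per well; curves fitted and categorized by class.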
HepG2 tox – qHTS for Inhibitors of TGF-b: Cytotox Counterscreen; HepG2 CAGA-GFP viability, ATP luminescence, 18 h; AID 588856, 2011; Potency, µM (series often up to 46.1 µM), for the others: top-dose activity change, negative = cytotoxicity, usual class: cytotoxic; 410,000 tested, 0.76% active; note: potency is the fitted concentration of half-maximal effect
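CellTiter-Glo luminescence gave cytotoxicity after 18 hours at 37 degrees C. The cells were HepG2 CAGA-GFP in 1% FBS DMEM, stimulated with 500 pg/mL TGF-beta after compound addition. %Activity was normalised to no-cell wells (complete cell-killing) and DMSO (no toxicity), and curves were fitted and classified.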
DT40 TDP1 CPT – qHTS for Inhibitors of human tyrosyl-DNA phosphodiesterase 1 (TDP1): qHTS in cells in presence of CPT | AID 686979, 2013 | Potency, µM (series often up to 46.2 µM), inactives show at the top dose activity change, negative = growth inhibition, hits mostly inhibitors | 420,000 tested, 12% active | chicken DT40 Tdp1-/-;hTDP1 cells + 20 nM CPT, ATP luminescence, 48 h; note: potency is the fitted concentration of half-maximal effect; % is set by controls: 0 for no effect and ±100 for the full control effect; nearly all actives have a fitted effect of over 55% in size
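Chicken DT40 Tdp1-/- cells stably complemented with human TDP1 were seeded at 400 cells/well in medium containing 20 nM camptothecin, exposed to pin-transferred compounds, and grown at 37 °C for at least 48 hr. Viability was read as ATP luminescence.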
S-ASM inh – Inhibitors of Secretory Acid Sphingomyelinase (S-ASM): qHTS. Sphingomyelin phosphodiesterase (Homo sapiens), P17405. placental ASM, HMU-PC fluorogenic substrate, 60 min. Potency, µM (series often up to 57.5 µM), inactives show top-dose activity change, negative = inhibition, usual class: inhibitors. 340,000 tested, 0.006% active. AID 504937, 2011; note: potency is the fitted concentration of half-maximal effect
Target sequence (P17405 47-631 limits assumed): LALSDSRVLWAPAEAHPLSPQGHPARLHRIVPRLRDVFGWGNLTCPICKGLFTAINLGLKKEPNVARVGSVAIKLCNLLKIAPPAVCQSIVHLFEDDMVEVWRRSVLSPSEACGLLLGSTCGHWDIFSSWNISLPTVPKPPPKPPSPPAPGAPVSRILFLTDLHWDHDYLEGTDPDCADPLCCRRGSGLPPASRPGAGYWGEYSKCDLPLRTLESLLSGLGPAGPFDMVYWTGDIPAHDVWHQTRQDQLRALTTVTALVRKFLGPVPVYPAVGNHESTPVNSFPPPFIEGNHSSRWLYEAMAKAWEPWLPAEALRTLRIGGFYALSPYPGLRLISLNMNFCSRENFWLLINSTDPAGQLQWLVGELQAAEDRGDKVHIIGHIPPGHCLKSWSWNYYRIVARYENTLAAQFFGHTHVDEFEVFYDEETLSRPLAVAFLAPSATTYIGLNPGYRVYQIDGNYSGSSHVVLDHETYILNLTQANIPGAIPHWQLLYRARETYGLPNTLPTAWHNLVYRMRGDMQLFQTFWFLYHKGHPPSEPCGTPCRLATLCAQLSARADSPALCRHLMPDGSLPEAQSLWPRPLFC
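Steps: dispense placental human ASM, pin compound, wait 10 min at room temperature, add HMU-PC0 substrate at 9 uM final, incubate 60 min at 37 °C, add stop solution raising pH to 10, read fluorescence.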
Starred values were filed as active, the others as inactive; i = inactive; ? = inconclusive; nt = not tested or not shown; [ ] = another dose, or the depositor's remark. This is a sample that favours compounds with a hit; in the whole collection about 19% have one here. Unless noted, calls come from the whole dose curve; as a rule, active = well fitted curve in the direction sought with a large enough effect; inconclusive = small, poorly fitted or top-dose-only effect, or another doubt; inactive = no such curve, though single readings can be large; an effect the other way counts as inactive or inconclusive.

SMILES | DT40 TDP1 no CPT | IL1B secr inh | TGFb inhibitor | HepG2 tox | DT40 TDP1 CPT | S-ASM inh
CCC(=O)N1CCc2cc(Br)cc(S(=O)(=O)N(C)c3ccc(OC)cc3OC)c21 | 18µM* | 6 | -1% | 0% | 18µM* | -4%
Cc1c(Cl)cccc1Nc1nc(NCCO)c2ccccc2n1 | ? | -108* | 11µM* | -19% | ? | 0%
COc1ccccc1C(=O)Nc1nc2ccccc2[nH]1 | 1.8µM* | -25 | -7% | 2.8µM* | 4.6µM* | -5%
Cc1ccc(C(=O)CCS(=O)(=O)c2ccc(F)cc2)cc1 | 2.9µM* | -28 | 16µM* | 13µM* | 4.6µM* | -2%
Cc1ccc(C(C)NC(=O)c2cc3cc(Br)ccc3oc2=N)cc1 (stereo not drawn) | 21µM* | i | 1% | 0% | 23µM* | 0%
CC(C)C[C@@H](CN1CCC[C@@H]1CN1C(=O)C(=O)NC[C@@H]1Cc1ccccc1)N1C[C@H](Cc2ccc(O)cc2)N(CC2CCCCC2)C(=O)C1=O | ? | -75* | ? | -61% | ? | -6%
O=C(Nc1cccc(C(F)(F)F)c1)c1ccc2nc(-c3ccco3)c(-c3ccco3)nc2c1 | ? | -1 | ? | -35% | 21µM* | 129%
CC(C)n1nc(C(=O)Nc2cccc(S(=O)(=O)NCc3ccco3)c2)c2ccccc2c1=O | ? | -5 | -14% | -25% | ? | -1%
Cc1cc(S(=O)(=O)NCC2CCCO2)c(C)cc1Br (stereo not drawn) | 16% | 8 | -7% | -37% | 8% | 0%
Cc1noc(C)c1COc1ccc(C(=O)Nc2ncccc2O)cc1 | ? | 17 | ? | -23% | ? | 0%
COc1ccc(CCNC(=O)C2CC(=O)N(C3CCCCC3)C2)cc1OC (stereo not drawn) | 0% | 5 | 4% | -3% | 16% | 4%
CC1CCN(C(=O)Nc2ccc3nsnc3c2)CC1 | -21% | -6 | -24% | 1% | 0% | 112%
CCOc1ccc(-c2nc3c(C#N)c[nH]n3c2NC2CCCC2)cc1 | 16µM* | nt | ? | -32% | 10µM* | nt
CCOC(=O)c1cnc2c(C)cc(Cl)cc2c1NCCCN1CCOCC1 | ? | -73* | 1% | 13% | -25% | 41%
Cc1nc(Oc2ccc(S(=O)(=O)N3CCOCC3)cc2Cl)c2c3c(sc2n1)CCCC3 | ? | -52* | -34% | -5% | ? | -11%
COc1ccc(CN(CCCN)c2ccc(Br)cn2)cc1 | 11µM* | nt | nt | nt | ? | nt
O=C(O)C(Cc1cc(I)c(O)c(I)c1)c1ccccc1 (stereo not drawn) | ? | nt | nt | nt | 0% | nt
COc1ccccc1N1C(=O)c2ccccc2NC1c1ccncc1 (stereo not drawn) | 2% | 28 | 11% | 3% | -9% | 76%
COc1ccccc1CCNC(=O)c1ccc2c(c1)c(C)c(C)n2Cc1ccc(Cl)cc1 | 21µM* | nt | 0% | 7% | 23µM* | nt
CCOc1ccc(NC(=O)Cn2c(=O)n(CCc3ccccc3)c(=O)c3c4c(sc32)CCCC4)cc1 | -29% | nt | 0% | 1% | 4% | nt
CCOc1cc(OCC)c(C(=O)CCC(=O)O)cc1OCC | -30% | nt | nt | nt | 0% | nt
CN(C)c1ccc(-c2nc3ccc(Cl)cn3c2Nc2ccc3c(c2)OCCO3)cc1 | 15µM* | nt | -1% | -21% | ? | nt
Cc1cc(NC(=O)CCC(=O)N(CCC(C)C)C(C(=O)NCC2CCCO2)c2ccccc2C)no1 (stereo not drawn) | ? | -57* | ? | -21% | -11% | 1%
CCn1c2ccccc2c2cc(NC(=O)COc3ccccc3OC)ccc21 | 3.7µM* | 27 | 11% | -26% | 5.2µM* | -3%
CCN(CC)CCOc1c(C)cccc1Cl | 10% | 13 | -10% | -18% | 0% | 3%
SMILES | DT40 TDP1 no CPT | IL1B secr inh | TGFb inhibitor | HepG2 tox | DT40 TDP1 CPT | S-ASM inh
O=Cc1ccccc1-c1cn(CN2C(=O)c3ccccc3C2=O)nn1 | 4% | 24 | -1% | 2% | -1% | -5%
COc1ccc(-c2csc(N(CCCN(C)C)C(=O)c3ccccc3F)n2)cc1 | 15µM* | ? | ? | -49% | 9.2µM* | -8%
CCOC(=O)c1sc2nc(CC(=O)OC)nc(NCc3ccc(F)cc3)c2c1C | 16µM* | -5 | 16% | -16% | 18µM* | -17%
O=C(O)c1ccc(N2CCN(c3ccc(Cl)cc3)CC2)c([N+](=O)[O-])c1 | -4% | -4 | 0% | -32% | 11% | 5%
COc1cc(NC(=O)c2ccccc2-c2ccccc2)cc(OC)c1 | ? | -9 | -1% | 13% | ? | -1%
Cc1cc(NC(=O)c2ccc(F)cc2F)n(-c2nc3ccccc3[nH]2)n1 | -16% | 2 | 21% | 0% | ? | -3%
COc1cc(C2Nc3ccccc3C(=O)N2Cc2ccco2)cc(OC)c1OC (stereo not drawn) | ? | nt | -13% | -14% | ? | nt
O=C(NCC1CCCO1)c1ccc(COc2ccc(Br)cc2)cc1 (stereo not drawn) | 23µM* | ? | -13% | -15% | 29µM* | -1%
Nc1ccc2ccccc2c1N=Nc1ccccc1 | ? | ? | ? | -17% | ? | ?
CCOC(=O)CN1C(=O)SC(Nc2ccc(C)cc2)C1=O (stereo not drawn) | -25% | 1 | -1% | 0% | -9% | -1%
Cc1ncc2c(c1CNC(=O)c1cncs1)CCN(C(=O)c1csc(-c3cccs3)n1)C2 | -14% | nt | nt | nt | 5%[9.04 µM] | nt
O=C(NN=Cc1cccc([N+](=O)[O-])c1)c1cc(-c2cccnc2)nc2ccccc12 | ? | 12 | 8% | -9% | ? | -8%
CCOc1ccccc1NS(=O)(=O)c1ccc2[nH]c3c(c2c1)CCCCC3 | nt | nt | ? | -26% | nt | nt
CCOC(=O)c1c(C)[nH]c(C)c1C(=O)COC(=O)c1cccnc1OCC | -18% | 9 | 8% | 4% | ? | 3%
CCCCCCCCCCCCCCCCn1cc[n+](CC(C)=O)c1 | 1.3µM* | 22 | 20µM* | -104% | 0.65µM* | ?
CCc1ccccc1NC(=O)CSc1ncc(S(=O)(=O)c2ccc(C(C)C)cc2)c(N)n1 | ? | nt | ? | -12% | ? | nt
CSc1nc(Oc2ccc(Cl)cc2)c2sccc2n1 | -5% | 26 | -2% | 9% | -15% | -13%
CC(C)NC(=O)C1(C)CCCN1Cc1ccccc1 (stereo not drawn) | ? | -9 | 7% | 12% | -30% | nt

Screening results from PubChem BioAssay.
